Test results reported in PubChem BioAssay (Tox21).
Results filed as inconclusive are left out. Activity calls are given as the source filed them. Unless noted, calls come from the whole dose curve; as a rule, active = well fitted curve in the direction sought with a large enough effect in the repeat runs; inconclusive = weak or mixed curves; inactive = no such curve, though single readings can be large; an effect the other way counts as inactive or inconclusive.

Key:
[1] = qHTS assay for small molecule agonists of the p53 signaling pathway (AID 651631; calls by dose curve; note: nearly all actives have a fitted effect of over 15% in size)
Outline: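 We treat p53RE-bla HCT-116 cells with compounds for 16 h at 37 °C, add LiveBLAzer B/G FRET substrate for 2 h at room temperature, and measure fluorescence intensity.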

[2] = qHTS assay for small molecules that induce genotoxicity in human embryonic kidney cells expressing luciferase-tagged ATAD5 (AID 651632); note: nearly all actives have a fitted effect of over 15% in size
Outline: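 Genotoxicity read-out via ATAD5-luciferase: HEK293T cells, 16 hr compound incubation at 37C, Amplite detection.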

[3] = qHTS assay for small molecule agonists of the p53 signaling pathway - cell viability (AID 651633; calls by dose curve;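 note: p53RE-bla HCT reporter cells with a stable beta-lactamase p53 reporter; series mostly up to about 83 µM; nearly all actives have a fitted effect of over 30% in size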)
Outline: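 p53RE-bla cells were treated with compound for 16 hours at 37 C. Cytotoxicity was then measured as CellTiter-Glo luminescence after 30 min at room temperature.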

[4] = qHTS assay for small molecules that induce genotoxicity in human embryonic kidney cells expressing luciferase-tagged ATAD5 - cell viability (AID 651634; calls by dose curve; note: nearly all actives have a fitted effect of over 25% in size)
Outline: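 Live-cell protease activity (CellTiter-Fluor, fluorescence) indicates viability. HEK293T cells with luciferase-tagged ATAD5; 15.5 hr compound treatment at 37C.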

[5] = qHTS assay for small molecule disruptors of the mitochondrial membrane potential - cell viability (AID 720634; calls by dose curve;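 note: human HepG2 liver cancer cells; series mostly up to about 83 µM; nearly all actives have a fitted effect of over 20% in size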)
Outline: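 Human hepatoma HepG2 cells were treated for 1 hr with test chemicals, then given m-MPI dye and CellTiter-Glo. Cell viability reflects luminescence proportional to cellular ATP.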

[6] = qHTS assay for small molecule disruptors of the mitochondrial membrane potential (AID 720635); note: potency is the fitted concentration of half-maximal effect
Outline: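 HepG2 cells exposed to compound 1 hr at 37C, then Mito-MPS dye 30 min. Ratio read of aggregate (540/590 nm) versus monomer (490/535 nm) fluorescence.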

[7] = qHTS assay to test for compound auto fluorescence at 590 nm (red) in HepG2 cells (AID 720674)
Outline: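 Seeding: 2,000 HepG2 cells/well, MEM/10% FBS, overnight 37 C. Dosing: compound vs DMSO. Incubation: 1 hr, 37 C, 5% CO2. Read: fluorescence 540 ex/590 em, Rose Bengal sodium as red reference.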

[8] = qHTS assay to test for compound auto fluorescence at 535 nm (green) in HepG2 cells (AID 720675)
[9] = qHTS assay to test for compound auto fluorescence at 460 nm (blue) in HEK293 cells (AID 720678)
Outline: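 HEK293 cells (2,000/well, medium with 10% dialyzed FBS) attached 4-5 hr, then exposed to compound overnight at 37C, 5% CO2. Blue fluorescence read at 405/460 nm, with triamterene as reference fluorophore.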

[10] = qHTS assay to test for compound auto fluorescence at 590 nm (red) in HEK293 cells (AID 720679)
Outline: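 HEK293 cells (2,000/well, 10% dialyzed FBS) attached 4-5 hr, then dosed with compound or DMSO and incubated overnight at 37C, 5% CO2. Red fluorescence read at 540/590 nm, Rose Bengal sodium as reference fluorophore.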

[11] = qHTS assay to test for compound auto fluorescence at 535 nm (green) in HEK293 cells (AID 720680)
[12] = qHTS assay to test for compound auto fluorescence at 460 nm (blue) in HEK293 cell free culture (AID 720681)
Outline: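 Compounds were added to cell-free DMEM with 10% FBS and fluorescence read directly. The blue channel used 405 nm excitation and 460 nm emission, with triamterene as the reference fluorophore.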

[13] = qHTS assay to test for compound auto fluorescence at 590 nm (red) in HEK293 cell free culture (AID 720683)
Outline: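 Cell-free wells of DMEM with 10% FBS received compound, and intrinsic fluorescence was read at excitation/emission 540/590 nm. Values expressed as equivalence to Rose Bengal sodium.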

[14] = qHTS assay to test for compound auto fluorescence at 590 nm (red) in HepG2 cell free culture (AID 720684)
Outline: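 Compound was pinned into wells holding MEM with 10% FBS and no cells, and red fluorescence was read at Ex/Em 540/590 nm. Signal is expressed as auto fluorescence equivalency relative to Rose Bengal sodium.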

[15] = qHTS assay to test for compound auto fluorescence at 460 nm (blue) in HepG2 cell free culture (AID 720685)
Outline: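 Compound (23 nL) or DMSO pinned into cell-free MEM with 10% FBS; blue fluorescence read at 405/460 nm excitation/emission, expressed as auto-fluorescence equivalency to triamterene.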

[16] = qHTS assay to test for compound auto fluorescence at 535 nm (green) in HepG2 cell free culture (AID 720686)
[17] = qHTS assay to test for compound auto fluorescence at 460 nm (blue) in HepG2 cells (AID 720687)
Outline: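 HepG2 cells in MEM with 10% FBS, attached overnight at 37 C, were exposed to compound or DMSO for 1 hr at 37 C, 5% CO2. Blue fluorescence was read at 405/460 nm, with triamterene as reference fluorophore.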

[18] = qHTS assay to test for compound auto fluorescence at 535 nm (green) in HEK293 cell free culture (AID 720682)
Outline: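 Green-channel intensity (Ex/Em 485/535 nm) was recorded from compound-treated wells containing only DMEM with 10% FBS. Fluorescein provided the equivalency standard.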

[19] = biological target: Glucocorticoid receptor (Homo sapiens) (UniProt P04150); test: qHTS assay to identify small molecule agonists of the glucocorticoid receptor (GR) signaling pathway (AID 720691; active = well fitted activation curve with a large enough effect in the signal ratio in the repeat runs, not every such curve was filed as active; the % refers to the signal ratio)
Outline: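 Beta-lactamase reporter activity, read as fluorescence intensity, was measured in GR-bla HeLa cells exposed to compounds for 18 h at 37 C and then loaded with LiveBLAzer B/G FRET substrate for 2 h at room temperature.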

[20] = biological target: Glucocorticoid receptor (Homo sapiens) (UniProt P04150); test: qHTS assay to identify small molecule antagonists of the glucocorticoid receptor (GR) signaling pathway (AID 720692; active = well fitted inhibition curve with a large enough effect in the signal ratio in the repeat runs, not every such curve was filed as active; the % refers to the signal ratio)
Outline: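 Fluorescence from cleaved LiveBLAzer B/G FRET substrate reports GRE-driven beta-lactamase in HeLa cells; compounds are tested against 5 nM dexamethasone (final) over 18 h at 37 C, substrate incubation 2 h at room temperature.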

Measured: Potency

Chain of Glucocorticoid receptor (Homo sapiens) (P04150 whole entry, looked up): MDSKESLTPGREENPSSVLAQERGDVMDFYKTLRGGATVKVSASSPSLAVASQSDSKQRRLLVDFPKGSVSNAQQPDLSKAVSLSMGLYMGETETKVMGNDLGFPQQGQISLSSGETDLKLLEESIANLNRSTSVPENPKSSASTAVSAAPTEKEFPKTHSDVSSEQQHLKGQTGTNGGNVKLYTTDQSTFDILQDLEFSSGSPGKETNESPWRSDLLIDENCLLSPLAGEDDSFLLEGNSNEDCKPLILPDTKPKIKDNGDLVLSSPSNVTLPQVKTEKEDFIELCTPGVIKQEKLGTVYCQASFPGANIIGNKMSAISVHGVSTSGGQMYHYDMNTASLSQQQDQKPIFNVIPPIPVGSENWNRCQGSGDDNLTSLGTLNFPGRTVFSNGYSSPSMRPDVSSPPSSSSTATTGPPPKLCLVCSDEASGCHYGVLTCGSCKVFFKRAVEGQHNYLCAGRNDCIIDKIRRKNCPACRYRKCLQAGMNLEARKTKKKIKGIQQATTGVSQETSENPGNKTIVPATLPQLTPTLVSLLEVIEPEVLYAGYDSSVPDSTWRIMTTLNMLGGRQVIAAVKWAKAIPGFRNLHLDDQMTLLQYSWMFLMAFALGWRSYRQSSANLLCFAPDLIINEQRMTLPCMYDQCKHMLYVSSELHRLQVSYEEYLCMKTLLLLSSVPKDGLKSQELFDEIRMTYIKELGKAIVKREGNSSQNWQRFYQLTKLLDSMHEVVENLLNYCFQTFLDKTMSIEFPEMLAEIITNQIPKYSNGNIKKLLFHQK

NC(=O)c1cn(Cc2c(F)cccc2F)nn1
inactive: [1] | [2] | [3] | [4] | [5] | [6] | [7] | [8] | [9] | [10] | [11] | [12] | [13] | [14] | [15] | [16] | [17]

NS(=O)(=O)c1ccccc1Cl
inactive: [1] | [2] | [3] | [4] | [5] | [6] | [7] | [8] | [9] | [10] | [11] | [12] | [18] | [13] | [14] | [15] | [17]

C=CCOCC(CC)(CO)COCC=C
inactive: [1] | [2] | [3] | [4] | [5] | [6] | [7] | [8] | [9] | [10] | [11] | [12] | [18] | [13] | [14] | [15] | [16] | [17] | [19]

OCCOc1ccc(OCCO)cc1
inactive: [1] | [2] | [3] | [4] | [5] | [7] | [8] | [9] | [10] | [11] | [12] | [18] | [13] | [14] | [15] | [17] | [19] | [20]
active: [6] 1560 nM

CCOC(=O)C(=O)OCC
inactive: [1] | [2] | [3] | [4] | [5] | [6] | [7] | [8] | [9] | [10] | [11] | [12] | [13] | [14] | [15] | [16] | [17] | [19] | [20]

CCC(C)C1CCCCC1=O (stereo not drawn)
inactive: [1] | [2] | [3] | [4] | [5] | [6] | [7] | [8] | [9] | [10] | [11] | [12] | [18] | [13] | [14] | [15] | [16] | [17]

CC1=CC(C)C(C=O)CC1 (stereo not drawn)
inactive: [1] | [2] | [3] | [4] | [5] | [6] | [7] | [8] | [9] | [10] | [11] | [12] | [18] | [13] | [14] | [15] | [16] | [17] | [19] | [20]

C[N+](C)(C)CC(O)CC(=O)[O-] (stereo not drawn)
inactive: [1] | [2] | [3] | [4] | [5] | [6] | [7] | [8] | [9] | [10] | [11] | [12] | [18] | [13] | [14] | [15] | [16] | [17] | [19] | [20]

C[C@](N)(Cc1ccc(O)cc1)C(=O)O
inactive: [1] | [2] | [3] | [4] | [5] | [6] | [7] | [8] | [9] | [10] | [11] | [12] | [13] | [14] | [15] | [16] | [17] | [19]

N=c1nc(N2CCCCC2)cc(N)n1O
inactive: [1] | [2] | [3] | [4] | [5] | [6] | [7] | [8] | [9] | [10] | [11] | [12] | [18] | [13] | [14] | [15] | [16] | [17] | [19] | [20]

CCCCCSCCCCC
inactive: [1] | [2] | [3] | [4] | [5] | [6] | [7] | [8] | [9] | [10] | [11] | [12] | [18] | [13] | [14] | [15] | [16] | [17]

CC(C)(CC(=O)O)C(=O)O
inactive: [1] | [2] | [3] | [4] | [5] | [6] | [7] | [8] | [9] | [10] | [11] | [12] | [13] | [14] | [15] | [16] | [17]

CC(C(=O)O)c1ccc(CC2CCCC2=O)cc1 (stereo not drawn)
inactive: [1] | [2] | [3] | [4] | [5] | [6] | [7] | [8] | [9] | [10] | [11] | [12] | [18] | [13] | [14] | [15] | [16] | [17]

CC(=O)Nc1c(I)cc(I)c(C(=O)O)c1I
inactive: [1] | [2] | [3] | [4] | [5] | [6] | [7] | [8] | [9] | [10] | [11] | [12] | [18] | [13] | [14] | [15] | [17] | [19] | [20]

CC(C)NCC(O)c1ccc(NS(C)(=O)=O)cc1 (stereo not drawn)
inactive: [1] | [2] | [3] | [4] | [5] | [6] | [7] | [8] | [9] | [10] | [11] | [12] | [18] | [13] | [14] | [15] | [17] | [19] | [20]
